Data as given in PubChem BioAssay (Tox21).
Inconclusive results are not listed. The source made the active and inactive calls. The call rests on the fitted dose curve; in most records, active means well fitted cell-killing curve with a large enough effect in the repeat runs; inconclusive means weak or mixed curves, or effect the other way; inactive means no such curve, though single readings can be large or run the other way.

test: qHTS assay to identify small molecule antagonists of the vitamin D receptor (VDR) signaling pathway - cell viability counter screen (AID 743225); conditions: VDR-bla HEK293T viability, CellTiter-Glo luminescence, 16 h; series mostly up to 61 µM; viability change, negative = cytotoxic: at the top concentration; further: nearly all actives have a fitted effect of over 50% in size
Excerpt: U.S. Tox21 Program National Center for Advancing Translational Sciences [NCATS] NIH Chemical Genomics Center [NCGC] U.S. Environmental Protection Agency [EPA] National Institutes of Environmental Health Sciences [NIEHS] National Toxicology Program [NTP] U.S. Food and Drug Administration [FDA] Tox21 Assay Overview: The vitamin D receptor (VDR), a member of nuclear hormone receptor superfamily, plays a critical role in calcium homeostasis and bone metabolism. It is also involved in cell differentiation and growth, and thrombogenicity. To identify the compounds that inhibit VDR signaling, the VDR-UAS-bla HEK 293T cell line (Invitrogen, Carlsbad, CA, USA) containing a beta-lactamase reporter gene under the control of an upstream activator sequence (UAS) was used to screen the Tox21 10K compound library. The cytotoxicity of the Tox21 compound library against the VDR-bla cell line was tested in parallel by measuring the cell viability using CellTiter-Glo assay (Promega, Madison, WI) in the same wells.
Tox21 Assay Protocol Summary: VDR-bla cells were dispensed at 2,000 cells/5 uL of assay medium per well into black wall/clear-bottom 1536-well plates using a Multidrop Combi (Thermo Fisher Scientific, Waltham, MA) dispenser. After the assay plates were incubated at a 37C and 5% CO2 for 4 h, 23 nL of compounds dissolved in DMSO, positive controls or DMSO only was transferred to the assay plate by a Pintool station (Kalypsys, San Diego, CA), followed by addition of 1 uL of 1-alpha, 25-Dihydroxy Vitamin D3 (3 nM, final concentration in the wells) using a Bioraptr Flying Reagent Dispenser (FRD) workstation (Beckman Coulter, Indianapolis, IN). The plates were incubated at 37C and 5% CO2 for 16 h, and then 1 uL of LiveBLAzerTM B/G FRET substrate was added using a Bioraptr FRD. The plates were incubated at room temperature for 2 h and fluorescence intensity was measured by an Envision plate reader (PerkinElmer, Shelton, CT). For cell viability readout that measures cytotoxicity, 3 ul/well of CellTiter-Glo reagent was added into the assay plates using a Bioraptr FRD. After 30 min incubation at room temperature, the luminescence intensity in the plates was measured using a ViewLux plate reader (PerkinElmer).
On the % scale 0 is the no-effect control and ±100 the full control effect.

Row | Compound | viability change, negative = cytotoxic
1 | O=C(O)/C=C/c1ccc(/C=C/C(=O)O)cc1 | -7.01% (inactive)
2 | CNc1ncnc2nc[nH]c12 | -4.25% [at 78.8 µM] (inactive)
3 | C#CC(C)(O)CC(C)C (stereo not given) | 5.82% (inactive)
4 | O=c1[nH]c(=O)n([C@H]2O[C@H](CO)[C@@H](O)[C@@H]2O)cc1/C=C\Br | -0.982% (inactive)
5 | CN(C)C(=O)Nc1ccccc1 | -11.3% (inactive)
6 | NC1CCN(c2cccc(Cl)n2)CC1 | 6.16% (inactive)
7 | Nc1ncnc2c1ncn2Cc1c(F)cccc1Cl | 4.68% (inactive)
8 | COc1cc(O)cc(O)c1 | 24.1% (inactive)
9 | CCO[Si](CCCN=C=O)(OCC)OCC | -17% (inactive)
10 | CC(C)CCOC(=O)CC(C)C | 10.2% (inactive)
11 | CNC(=O)c1c(I)c(NC(=O)CCCCC(=O)Nc2c(I)c(C(=O)O)c(I)c(C(=O)NC)c2I)c(I)c(C(=O)O)c1I | 12.4% (inactive)
12 | CC(C)(C)OC(=O)N1C[C@@H](F)C[C@H]1C(=O)O | 4.73% [at 78.8 µM] (inactive)
13 | CCCC(C)C(=O)O (stereo not given) | 11.8% (inactive)
14 | CCCCCCCCC=O | -3.37% (inactive)
15 | CC(=O)O[C@H](CC(=O)[O-])C[N+](C)(C)C | 0.0594% (inactive)
16 | CC1=CC(C)C(C=O)C(C)C1 (stereo not given) | 4.64% (inactive)
17 | O=S(=O)(c1cccc2cnccc12)N1CCCNCC1 | -9.15% (inactive)
18 | Cc1ccccc1Br | -3.26% (inactive)
19 | COC[C@H](c1ccc(C(F)(F)F)cc1)N1CCN(C2(C)CCN(C(=O)c3c(C)ncnc3C)CC2)C[C@H]1C | -1.16% (inactive)
20 | [O-][N+](=Nc1ccccc1)c1ccccc1 | -11.2% (inactive)

Row | Compound | viability change, negative = cytotoxic
21 | Nc1nc2c(ncn2CCC(CO)CO)c(=O)[nH]1 | 4.28% (inactive)
22 | CC(C)CCCC(C)NCCC(C)C (stereo not given) | -0.122% (inactive)
23 | O=C(O)c1cccc(C(=O)O)n1 | 5.62% (inactive)
24 | CN1[C@@H]2CC[C@H]1CC(NC(=O)n1c(=O)[nH]c3ccccc31)C2 (stereo not given in full) | 6.64% (inactive)
25 | CCN(CC)C(=O)c1ccc(O)c(OC)c1 | 0.806% (inactive)
26 | CCN(CC)S(=O)(=O)c1ccc(C(=O)O)cc1 | 12.6% (inactive)
27 | CC(C)[C@H](N)C(=O)OCCOCn1cnc2c(=O)[nH]c(N)nc21 | -6.59% (inactive)
28 | COc1ccc(N=[N+]([O-])c2ccc(OC)cc2)cc1 | 0.271% (inactive)
29 | CCCCCCC(CCCCCCCCCCC(=O)OCC(COC(C)=O)OC(C)=O)OC(C)=O (stereo not given) | 2.8% (inactive)
30 | OCc1ccccn1 | 0.258% (inactive)
31 | COCc1ccc(COC)cc1 | 9.13% (inactive)
32 | Cc1nc(-c2ccc(OCC(C)C)c(C#N)c2)sc1C(=O)O | 7.41% (inactive)
33 | Nc1[nH]c(=O)ncc1F | -7.99% (inactive)
34 | Nc1nc(F)nc2c1ncn2[C@@H]1O[C@H](CO)[C@@H](O)[C@@H]1O | -6.63% (inactive)
35 | NC(=O)CCCCC1CCSS1 (stereo not given) | -0.0052% (inactive)
36 | CCCC=O | 7.93% (inactive)
37 | c1ccc(CCCc2ccccn2)cc1 | -1.96% (inactive)
38 | C1C2OC2C2C1C1CC2C2OC12 (stereo not given) | 14.9% [at 78.8 µM] (inactive)
39 | N[C@@H](CS)C(=O)O | -14.4% [at 78.8 µM] (inactive)
40 | C=CC(=O)N1CCOCC1 | 10.2% (inactive)
